From PubChem BioAssay (NCI)
The panel holds about 83,000 compounds, 20% with a hit somewhere; the sample as a whole holds those more often.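 Plates (96-well) were seeded with cells, treated with compound at one concentration, and incubated for 48 hours before percent growth was determined.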 Unmarked numbers belong to inactive results. The source made the active and inactive calls. How the source made its calls: active means growth percent below 10; inactive means the rest.

Test system: DU-145 prostate
Assay: NCI-60 one-dose screen, 48 h (100 = growth as untreated, 0 = no growth, -100 = all killed)
Conditions: 10 µM

SMILES	growth
Cc1cccc2cc(-c3cc(-c4ccccc4)nc(=S)[nH]3)c(Cl)nc12	104%
Cc1ccc(/C=C(\C#N)n2nnc3c(F)cccc32)cc1	13.9%
COc1ccc2nc(Cl)c(-c3cc(-c4ccccc4)nc(=S)[nH]3)cc2c1	72.6%
Cc1ccc(C(=O)Nc2ccc(-n3c(C)nc4c(cnn4-c4ccccc4)c3=O)cc2)cc1	84.9%
Cc1ccc(-c2ccc(SCC(=O)Nc3ccc(Cl)c(C(F)(F)F)c3)nn2)cc1	23.9%
O=C(COc1ccc(NC(=O)Nc2ccc(Cl)cc2)cc1)N=Nc1c(O)[nH]c2ccc([N+](=O)[O-])cc12	60.3%
Cc1nn(-c2ccccc2)c2ncn(CC(=O)N/N=C/c3c[nH]c4ccccc34)c(=O)c12	99.6%
S=c1nc(-c2ccccc2)cc(-c2cc3ccccc3nc2Cl)[nH]1	90.5%
Cc1ccc(C(=O)NCCCNc2nc(Nc3ccc(N4CCN(C)CC4)cc3)nc3ccsc23)cc1	58.7%
COc1ccc2nc(Cl)c(-c3cc(-c4ccccc4)nc(N)n3)cc2c1	33.3%
COc1cc(Cn2c(C(F)(F)F)cc3c(Cl)ncnc32)ccn1	-100% (active)
O=C1CCC(N2Cc3c(NCc4ccc(-c5ccccc5)cc4)cccc3C2=O)C(=O)N1 (configuration not stated)	85%
O=c1nc(-c2ccccc2)cc(-c2cc3ccccc3nc2Cl)[nH]1	38.4%
Cc1nc2c(cnn2-c2ccccc2)c(=O)n1-c1ccc(NC(=O)c2ccc(F)cc2)cc1	80.7%
O=C(c1ccc([N+](=O)[O-])c([N+](=O)[O-])c1O)n1[nH]c(=O)c2ccccc2c1=O	25.4%
Cc1ccc(-c2cc(-c3cc4ccccc4nc3Cl)[nH]c(=S)n2)cc1	63.7%
COc1ccc2nc(Cl)c(-c3cc(-c4ccccc4)nc(=O)[nH]3)cc2c1	26.1%
O=C(NO)c1ccc(CNc2nc(-c3ccccc3)c3ccccc3n2)cc1	10.2%
Cc1ccc(NC(=O)c2ccc(-n3c(=O)[nH]c4ccccc4c3=O)cc2)cc1	102%

SMILES	growth
Nc1nc(-c2ccccc2)cc(-c2cc3ccccc3nc2Cl)n1	81.5%
C=C1CC[C@H](C(=C)C)[C@H]2C=C(C)C(=O)C3=C(C(=O)[C@@](C)(O)C3)[C@H]12	-45.4% (active)
Cc1cccc2cc(-c3cc(-c4ccccc4)nc(=O)[nH]3)c(Cl)nc12	91.7%
Cc1ccc(C(C)C)cc1NC(=O)c1ccccc1O	63.3%
O=C(Nc1ccccc1)Nc1nc2ccccc2s1	104%
NC1=NC(c2ccccc2Cl)N=C(Nc2nn[nH]n2)N1 (configuration not stated)	106%
C=C(C)[C@@H]1CC[C@]2(C)[C@H](CC=C3[C@@H]4CC(C)(C)CC[C@]4(C(=O)N4CCOCC4)CC[C@]32C)[C@@]1(C)CCCN	-93.1% (active)
Cc1ccc(-c2cc(-c3cc4ccccc4nc3Cl)[nH]c(=O)n2)cc1	14.2%
O=C1Nc2cc(Cl)ccc2/C1=C/c1cccc(OCc2ccccc2)c1	3.5% (active)
O=C1Nc2ccc(Cl)cc2/C1=C/c1cccc(OCc2ccccc2)c1	45.3%
O=C1Nc2ccc(Cl)cc2/C1=C/c1ccc(OCc2ccc(Br)cc2F)cc1	41.1%
O=c1[nH]n(C(=S)N/N=C/c2ccc(F)cc2)c(=O)c2ccccc12	68.9%
O=C1Nc2cc(Cl)ccc2/C1=C/c1ccc(OCc2ccc(Br)cc2F)cc1	-17.5% (active)
CN1CCc2c(sc3ncnc(N/N=C/c4cn(-c5ccccc5)nc4-c4ccc(Br)cc4)c23)C1	56.2%
COc1ccc(C=CC(=O)c2ccc(-n3c(C)nc4c(cnn4-c4ccccc4)c3=O)cc2)cc1	83.2%
O=C1Nc2cc(Cl)ccc2/C1=C/c1cccc(OCc2ccc(Br)cc2F)c1	4.44% (active)
O=C1Nc2ccc(F)cc2/C1=C/c1cccc(OCc2ccccc2)c1	30.4%
O=C(CSc1ccc(-c2ccc(Cl)cc2)nn1)Nc1ccc(Cl)c(C(F)(F)F)c1	80%
